± gives the standard deviation of the averaged measurements.

The test system of one assay is iBMDM (immortalised mouse bone-marrow-derived macrophages), LPS-stimulated. Description: mitochondrial superoxide (MitoSOX fluorescence) fold increase over unstimulated control; higher = more LPS-induced mitochondrial ROS (less inhibition). Particulars: inhibitor concentration: 500 nM; LPS: 100 ng/ml; time after LPS: 1 h. An outline of the steps:
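Values are fold induction of mitochondrial superoxide relative to untreated macrophages, as a mean of replicates. Immortalised mouse bone-marrow-derived macrophages, seeded in triplicate in black 96-well plates, spent 20 h in phenol-red-free 1% FCS/DMEM before a 30 min pretreatment with kinase inhibitors (500 nM). After 10 min loading with 1 μM MitoSox, cells received LPS (100 ng/ml), and fluorescence (510/580 nm) was measured every 60 min for 4 h.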
The molecule `CNC(=O)CN1CCC(Oc2cc3c(Nc4cccc(Cl)c4F)ncnc3cc2OC)CC1` [AZD8931 (Sapitinib)] returned a mitochondrial superoxide of 1.12 ± 0.041.

`CC(C)(O)CC(=O)NCCn1ccc2ncnc(Nc3ccc(Oc4cccc(C(F)(F)F)c4)c(Cl)c3)c21` showed a mitochondrial superoxide of 1.14 ± 0.019.

Turning to `CNC(=O)c1cc(Oc2ccc(NC(=O)Nc3ccc(Cl)c(C(F)(F)F)c3)c(F)c2)ccn1` [Regorafenib (BAY 73-4506)], the mitochondrial superoxide is 1.5 ± 0.04.

In turn, `Cc1cnc(Nc2ccc(OCCN3CCCC3)cc2)nc1Nc1cccc(S(=O)(=O)NC(C)(C)C)c1` gave a mitochondrial superoxide of 1.18 ± 0.14.

Molecule `Clc1ccc(C2(c3ccc(-c4cn[nH]c4)cc3)CCNCC2)cc1` showed a mitochondrial superoxide of 1.16 ± 0.065.

As to `Cn1c(=O)c(F)c(Nc2ccc(I)cc2F)c2c(=O)n(C[C@@H](O)CO)cnc21`, the mitochondrial superoxide came out at 1.36 ± 0.021.

`CCN1CCN(Cc2ccc(Nc3ncc(F)c(-c4cc(F)c5nc(C)n(C(C)C)c5c4)n3)nc2)CC1` yielded a mitochondrial superoxide of 1.13 ± 0.056.

Molecule `Cc1cc(O)c2c(c1)C(=O)c1cccc(O)c1C2=O` [Chrysophanic Acid] returned a mitochondrial superoxide of 1.29 ± 0.11.

In the case of `O=C1NCCc2[nH]c(-c3ccncc3)cc21`, the mitochondrial superoxide came to 1.31 ± 0.054.

Regarding `O=C(NCc1cccc(O)c1)Nc1nc(-c2ccncc2)cs1`, the mitochondrial superoxide is 1.36 ± 0.026.

Take `O=C(NC(NC(=S)Nc1ccc(F)c([N+](=O)[O-])c1)C(Cl)(Cl)Cl)C(c1ccccc1)c1ccccc1` (stereo unspecified): the mitochondrial superoxide is 1.13 ± 0.029.

Turning to `COc1cc2c(Nc3ccc(NC(=O)c4ccccc4)cc3)ncnc2cc1OCCCN1CCOCC1`, the mitochondrial superoxide worked out at 1.34 ± 0.06.

For `CC(C)N(CCC(=O)c1ccc2ccccc2c1)Cc1ccccc1`, the mitochondrial superoxide was 1.31 ± 0.017.

Molecule `C=CC(=O)N1CCC[C@@H](n2nc(-c3ccc(Oc4ccccc4)cc3)c3c(N)ncnc32)C1` displayed a mitochondrial superoxide of 1.26 ± 0.099.

`Nc1nc(NCCNc2ncc(-n3ccnc3)c(-c3ccc(Cl)cc3Cl)n2)ccc1[N+](=O)[O-]` displayed a mitochondrial superoxide of 1.17 ± 0.042.

`COc1ccc(CNC(=O)Nc2ncc([N+](=O)[O-])s2)cc1` yielded a mitochondrial superoxide of 1.47 ± 0.037.

For `Cc1cc(Nc2cc(CN3CCOCC3)c3nc(C)c(Cc4ccc(Cl)cc4F)n3n2)n[nH]1`, the mitochondrial superoxide was 1.16 ± 0.062.

As for `COc1cc2nccc(Oc3ccc(NC(=O)C4(C(=O)Nc5ccc(F)cc5)CC4)cc3)c2cc1OC`, the mitochondrial superoxide turned out to be 1.41 ± 0.041.

As for `NC(=O)c1ncn([C@@H]2O[C@H](CO)[C@@H](O)[C@H]2O)c1N` [Acadesine], the mitochondrial superoxide was determined as 1.108 ± 0.0017.

For the molecule `Cc1csc(-c2nnc(Nc3ccc(Oc4ncccc4-c4ccnc(N)n4)cc3)c3ccccc23)c1`, the mitochondrial superoxide turned out to be 1.35 ± 0.042.

With `COc1ccc(-c2ccc3ncc4c(c3c2)n(-c2ccc(N3CCNCC3)c(C(F)(F)F)c2)c(=O)n4C)cn1`, the mitochondrial superoxide was found to be 1.1 ± 0.041.

Molecule `CCCCCCCCCCCCc1ccc(S(=O)(=O)Nc2nncs2)cc1` returned a mitochondrial superoxide of 1.21 ± 0.041.

Molecule `CC[C@H](Nc1ncnc2[nH]cnc12)c1nc2cccc(F)c2c(=O)n1-c1ccccc1` [CAL-101 (Idelalisib, GS-1101)] displayed a mitochondrial superoxide of 1.34 ± 0.019.

The molecule `Cc1cnc(Nc2ccc(N3CCN(C)CC3)cc2)nc1Nc1cccc(S(=O)(=O)NC(C)(C)C)c1` came in with a mitochondrial superoxide of 1.36 ± 0.025.

The same assay, now with this note: inhibitor concentration: 500 nM; LPS: 100 ng/ml; time after LPS: 2 h.
For `CNC(=O)c1cc(COc2nnc(Nc3ccc(Cl)cc3)c3ccoc23)ccn1` [Telatinib], the mitochondrial superoxide worked out at 1.33 ± 0.051.

Molecule `Nc1cc(C(F)(F)F)c(-c2cc(N3CCOCC3)nc(N3CCOCC3)n2)cn1` [BKM120 (NVP-BKM120, Buparlisib)] showed a mitochondrial superoxide of 1.41 ± 0.024.

`CNC(=O)c1nn(C)c2c1C(C)(C)Cc1cnc(Nc3ccc(N4CCN(C)CC4)cc3)nc1-2`: the mitochondrial superoxide was 1.38 ± 0.086.

For `Cc1cc(C)nc(NS(=O)(=O)c2ccc(NC(=S)NC(=O)COc3ccc(Br)cc3Cl)cc2)n1`, the mitochondrial superoxide worked out at 1.45 ± 0.1.

For `CCCNC(=O)Nc1ccc(Oc2ncnc3cc(OC)c(OC)cc23)cc1Cl`, the mitochondrial superoxide was 1.21 ± 0.066.

For `CN1CCN(c2ccc3nc(-c4c(N)c5c(F)cccc5[nH]c4=O)[nH]c3c2)CC1` [Dovitinib (TKI-258, CHIR-258)], the mitochondrial superoxide turned out to be 1.7 ± 0.026.

`CNC(=O)c1ccccc1Sc1ccc2c(/C=C/c3ccccn3)n[nH]c2c1` [Axitinib] gave a mitochondrial superoxide of 1.78 ± 0.17.

In turn, `N#Cc1c(O)c2c(-c3ccc(-c4ccccc4O)cc3)csc2[nH]c1=O` came in with a mitochondrial superoxide of 1.43 ± 0.023.

As to `CCn1c(-c2nonc2N)nc2c(C#CC(C)(C)O)ncc(OC[C@H]3CCCNC3)c21`, the mitochondrial superoxide was determined as 1.4 ± 0.027.

`O=C(O)c1ccc(Nc2ncc3c(n2)-c2ccc(Cl)cc2C(c2c(F)cccc2F)=NC3)cc1` displayed a mitochondrial superoxide of 1.45 ± 0.044.

As to `COc1cc(Nc2ncc(F)c(Nc3ccc4c(n3)N(COP(=O)(O)O)C(=O)C(C)(C)O4)n2)cc(OC)c1OC` [Fostamatinib (R788)], the mitochondrial superoxide is 1.429 ± 0.0045.

For `CS(=O)(=O)N1CCc2c(-c3cnc(N)nc3)nc(N3CCOCC3)nc21`, the mitochondrial superoxide turned out to be 1.48 ± 0.024.

In the case of `O=c1cc(-c2cccc3c2Sc2ccccc2S3)oc(N2CCOCC2)c1`, the mitochondrial superoxide was 1.48 ± 0.063.

On to `CNC(=O)CN1CCC(Oc2cc3c(Nc4cccc(Cl)c4F)ncnc3cc2OC)CC1` [AZD8931 (Sapitinib)], for which the mitochondrial superoxide was 1.24 ± 0.048.

`CC(C)(O)CC(=O)NCCn1ccc2ncnc(Nc3ccc(Oc4cccc(C(F)(F)F)c4)c(Cl)c3)c21`: the mitochondrial superoxide was 1.37 ± 0.12.

Molecule `CNC(=O)c1cc(Oc2ccc(NC(=O)Nc3ccc(Cl)c(C(F)(F)F)c3)c(F)c2)ccn1` [Regorafenib (BAY 73-4506)] had a mitochondrial superoxide of 1.68 ± 0.057.

In turn, `Cc1cnc(Nc2ccc(OCCN3CCCC3)cc2)nc1Nc1cccc(S(=O)(=O)NC(C)(C)C)c1` registered a mitochondrial superoxide of 1.33 ± 0.21.

In turn, `Clc1ccc(C2(c3ccc(-c4cn[nH]c4)cc3)CCNCC2)cc1` came in with a mitochondrial superoxide of 1.21 ± 0.061.

For `Cn1c(=O)c(F)c(Nc2ccc(I)cc2F)c2c(=O)n(C[C@@H](O)CO)cnc21`, the mitochondrial superoxide worked out at 1.39 ± 0.028.

Consider `CCN1CCN(Cc2ccc(Nc3ncc(F)c(-c4cc(F)c5nc(C)n(C(C)C)c5c4)n3)nc2)CC1`, for which the mitochondrial superoxide stood at 1.25 ± 0.02.

For the molecule `Cc1cc(O)c2c(c1)C(=O)c1cccc(O)c1C2=O` [Chrysophanic Acid], the mitochondrial superoxide was found to be 1.36 ± 0.097.

The molecule `O=C1NCCc2[nH]c(-c3ccncc3)cc21` had a mitochondrial superoxide of 1.41 ± 0.039.

On to `O=C(NCc1cccc(O)c1)Nc1nc(-c2ccncc2)cs1`, for which the mitochondrial superoxide came out at 1.44 ± 0.015.

Molecule `O=C(NC(NC(=S)Nc1ccc(F)c([N+](=O)[O-])c1)C(Cl)(Cl)Cl)C(c1ccccc1)c1ccccc1` (stereo unspecified) had a mitochondrial superoxide of 1.25 ± 0.031.

As for `COc1cc2c(Nc3ccc(NC(=O)c4ccccc4)cc3)ncnc2cc1OCCCN1CCOCC1`, the mitochondrial superoxide stood at 1.44 ± 0.069.

`CC(C)N(CCC(=O)c1ccc2ccccc2c1)Cc1ccccc1` gave a mitochondrial superoxide of 1.44 ± 0.11.

In turn, `C=CC(=O)N1CCC[C@@H](n2nc(-c3ccc(Oc4ccccc4)cc3)c3c(N)ncnc32)C1` returned a mitochondrial superoxide of 1.32 ± 0.041.

`Nc1nc(NCCNc2ncc(-n3ccnc3)c(-c3ccc(Cl)cc3Cl)n2)ccc1[N+](=O)[O-]` displayed a mitochondrial superoxide of 1.23 ± 0.024.

Molecule `COc1ccc(CNC(=O)Nc2ncc([N+](=O)[O-])s2)cc1` yielded a mitochondrial superoxide of 1.54 ± 0.026.

In turn, `Cc1cc(Nc2cc(CN3CCOCC3)c3nc(C)c(Cc4ccc(Cl)cc4F)n3n2)n[nH]1` had a mitochondrial superoxide of 1.23 ± 0.048.

Regarding `COc1cc2nccc(Oc3ccc(NC(=O)C4(C(=O)Nc5ccc(F)cc5)CC4)cc3)c2cc1OC`, the mitochondrial superoxide stood at 1.43 ± 0.017.

As to `NC(=O)c1ncn([C@@H]2O[C@H](CO)[C@@H](O)[C@H]2O)c1N` [Acadesine], the mitochondrial superoxide turned out to be 1.2 ± 0.043.

On to `Cc1csc(-c2nnc(Nc3ccc(Oc4ncccc4-c4ccnc(N)n4)cc3)c3ccccc23)c1`, for which the mitochondrial superoxide came to 1.5 ± 0.038.

`COc1ccc(-c2ccc3ncc4c(c3c2)n(-c2ccc(N3CCNCC3)c(C(F)(F)F)c2)c(=O)n4C)cn1` registered a mitochondrial superoxide of 1.27 ± 0.078.

`CCCCCCCCCCCCc1ccc(S(=O)(=O)Nc2nncs2)cc1` came in with a mitochondrial superoxide of 1.2 ± 0.016.

`CC[C@H](Nc1ncnc2[nH]cnc12)c1nc2cccc(F)c2c(=O)n1-c1ccccc1` [CAL-101 (Idelalisib, GS-1101)] displayed a mitochondrial superoxide of 1.4 ± 0.06.

`Cc1cnc(Nc2ccc(N3CCN(C)CC3)cc2)nc1Nc1cccc(S(=O)(=O)NC(C)(C)C)c1` displayed a mitochondrial superoxide of 1.51 ± 0.04.

The record behind these values is the supplement of paper PMC7393113.
